These compounds were tested on Trichuris muris adult worms (assay: mean motility score (Paragon pixel variance) of adult worms (arbitrary units); higher = more motile worms, i.e. less anthelmintic effect; extreme values may be limits of the assay). Conditions: 100 µM; 24 h.
Method in brief: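 Single adult Trichuris muris worms, collected from infected NOD SCID mice, were placed in 96-well plates with 100 μL RPMI-1640 plus antibiotics and drug at 100 μM (1% v/v DMSO), then kept at 37°C and 5% CO2 for 24 h. Plates were filmed on an automated phenotyping platform (200 frames, 100 ms apart). Motility score came from Paragon pixel-variance analysis, averaged across replicate wells. Each drug had three worms in three wells, run on three separate occasions, with vehicle and positive controls.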

SMILES	mean motility score
CN/C(=C\[N+](=O)[O-])NCCSCc1csc(CN(C)C)n1 [nizatidine]	3800
c1ccc(CC2=NCCN2)cc1 [tolazoline]	1230
CCN1CCN(c2cc(-c3ccc(F)cc3)c3c(n2)CCCCCC3)CC1 [blonanserin]	3080
O=C1O[C@H](CO)[C@@H](O)[C@H](O)[C@H]1O [gluconolactone]	2100
CC(C)[C@H](N)C(=O)OCCOCn1cnc2c(=O)nc(N)[nH]c21.Cl [valacyclovir hydrochloride]	4300
C[C@@H](Oc1cc(-c2cnn(C3CCNCC3)c2)cnc1N)c1c(Cl)ccc(F)c1Cl [crizotinib]	284
Cc1c(C)c2c(c(C)c1O)CC[C@@](C)(CCC[C@H](C)CCC[C@H](C)CCCC(C)C)O2 [vitamin E]	2950
COc1c2occc2cc2ccc(=O)oc12 [methoxsalen]	4190
N[C@@H](CC(=O)O)C(=O)O [aspartic acid]	3610
NC(=O)CC[C@H](N)C(=O)O [glutamine]	3380
FC(F)(F)C(F)(F)C(F)(F)C(F)(F)C(F)(F)C(F)(F)C(F)(F)C(F)(F)Br [perflubron]	1630
CN(C)CCOC(=O)C(c1ccccc1)C1(O)CCCC1 (centres undefined) [cyclopentolate]	2640
O=C(O)c1cc(-c2ccc(F)cc2F)ccc1O [diflunisal]	1040
CCOC(=O)[C@H](CCc1ccccc1)N[C@@H](C)C(=O)N1Cc2cc(OC)c(OC)cc2C[C@H]1C(=O)O.Cl [moexipril hydrochloride]	3680
